Results as given in the supplement of paper PMC7411054.

Tests used:
Details in all cases: treatment time: 24 h
HepG2-ACTB-RAB5A [1] = assay: lowest phenotypically active concentration; higher = less potent
In short: (§1)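 Fifteen gene-edited A549, HepG2 and WPMY1 reporter lines (BFP segmentation plus GFP and RFP/FusionRed markers) were treated at 0.3, 1, 3 or 9 µM for 24 h, four wells each, then imaged live. Live-cell features per well were normalised to DMSO control wells. Deviation required ≥3 of 4 wells beyond the 95th percentile of DMSO Euclidean distances, and reproducibility required median replicate Pearson correlation above the 95th percentile of non-replicates. Phenotypic activity needed both criteria.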

HepG2-CANX-COX4 [2] = assay: as above
In short: as §1

HepG2-GM130-SQSTM1 [3] = assay: as above
In short: as §1

WPMY1-GM130-SQSTM1 [4] = assay: as above
In short: as §1

WPMY1-TP53BP1-CLTA [5] = assay: as above
In short: as §1

A549-ACTB-RAB5A = assay: phenotypically active (imaging signature differs from DMSO and reproducible) at any of 0.3-9 uM (binary (1 = active, 0 = inactive)); higher = active
In short: as §1

A549-CANX-COX4 = assay: as above
In short: as §1

A549-GM130-SQSTM1 = assay: as above
In short: as §1

A549-TP53BP1-CLTA = assay: as above
In short: as §1

A549-TUBA1B-RELA = assay: as above
In short: as §1

HepG2-ACTB-RAB5A [6] = assay: as above
In short: as §1

HepG2-CANX-COX4 [7] = assay: as above
In short: as §1

HepG2-GM130-SQSTM1 [8] = assay: as above
In short: as §1

HepG2-TP53BP1-CLTA = assay: as above
In short: as §1

HepG2-TUBA1B-RELA = assay: as above
In short: as §1

WPMY1-ACTB-RAB5A = assay: as above
In short: as §1

WPMY1-CANX-COX4 = assay: as above
In short: as §1

WPMY1-GM130-SQSTM1 [9] = assay: as above
In short: as §1

WPMY1-TP53BP1-CLTA [10] = assay: as above
In short: as §1

WPMY1-TUBA1B-RELA = assay: as above
In short: as §1

Row | SMILES | lowest phenotypically active concentration (HepG2-ACTB-RAB5A [1]) [µM] | lowest phenotypically active concentration (HepG2-CANX-COX4 [2]) [µM] | lowest phenotypically active concentration (HepG2-GM130-SQSTM1 [3]) [µM] | lowest phenotypically active concentration (WPMY1-GM130-SQSTM1 [4]) [µM] | lowest phenotypically active concentration (WPMY1-TP53BP1-CLTA [5]) [µM] | phenotypically active (A549-ACTB-RAB5A) | phenotypically active (A549-CANX-COX4) | phenotypically active (A549-GM130-SQSTM1) | phenotypically active (A549-TP53BP1-CLTA) | phenotypically active (A549-TUBA1B-RELA) | phenotypically active (HepG2-ACTB-RAB5A [6]) | phenotypically active (HepG2-CANX-COX4 [7]) | phenotypically active (HepG2-GM130-SQSTM1 [8]) | phenotypically active (HepG2-TP53BP1-CLTA) | phenotypically active (HepG2-TUBA1B-RELA) | phenotypically active (WPMY1-ACTB-RAB5A) | phenotypically active (WPMY1-CANX-COX4) | phenotypically active (WPMY1-GM130-SQSTM1 [9]) | phenotypically active (WPMY1-TP53BP1-CLTA [10]) | phenotypically active (WPMY1-TUBA1B-RELA)
1 | CCn1cnc2c(Nc3cccc(Cl)c3)nc(N[C@H]3CCCC[C@H]3N)nc21 | 1 | 1 | 1 | 1 | 1 | 1 (active) | 1 (active) | 1 (active) | 1 (active) | 1 (active) | 1 (active) | 1 (active) | 1 (active) | 1 (active) | 1 (active) | 1 (active) | 1 (active) | 1 (active) | 1 (active) | 1 (active)
2 | Cc1cc2c(C(C)C)c(O)c(O)c(C=O)c2c(O)c1-c1c(C)cc2c(C(C)C)c(O)c(O)c(C=O)c2c1O [gossypol] | 9 | 9 | 9 | 9 | 3 | 1 (active) | 1 (active) | 1 (active) | 1 (active) | 1 (active) | 1 (active) | 1 (active) | 1 (active) | 1 (active) | 1 (active) | 1 (active) | 1 (active) | 1 (active) | 1 (active) | 1 (active)
3 | C[C@@]12C(=O)OC(=O)[C@]1(C)[C@H]1CC[C@@H]2O1 [Cantharidin] | 3 | 9 | 9 | 3 | 3 | 1 (active) | 1 (active) | 1 (active) | 1 (active) | 0 (inactive) | 1 (active) | 1 (active) | 1 (active) | 1 (active) | 1 (active) | 1 (active) | 1 (active) | 1 (active) | 1 (active) | 1 (active)
4 | Cc1sc2c(c1C)C(c1ccc(Cl)cc1)=N[C@@H](CC(N)=O)c1nnc(C)n1-2 | ≤ 0.3 | ≤ 0.3 | ≤ 0.3 | ≤ 0.3 | ≤ 0.3 | 1 (active) | 1 (active) | 1 (active) | 1 (active) | 1 (active) | 1 (active) | 1 (active) | 1 (active) | 1 (active) | 1 (active) | 1 (active) | 1 (active) | 1 (active) | 1 (active) | 1 (active)
5 | COc1cc2c(c(OC)c1OC)-c1ccc(OC)c(=O)cc1[C@@H](NC(C)=O)CC2 [colchicine] | ≤ 0.3 | ≤ 0.3 | ≤ 0.3 | ≤ 0.3 | ≤ 0.3 | 1 (active) | 1 (active) | 1 (active) | 1 (active) | 1 (active) | 1 (active) | 1 (active) | 1 (active) | 1 (active) | 1 (active) | 1 (active) | 1 (active) | 1 (active) | 1 (active) | 1 (active)
6 | COc1ccc(N(C(=O)Oc2c(C)cccc2C)c2ccnc(Nc3ccc(N4CCN(C)CC4)cc3)n2)c(OC)c1 | ≤ 0.3 | 1 | 3 | – | 3 | 1 (active) | 1 (active) | 1 (active) | 1 (active) | 1 (active) | 1 (active) | 1 (active) | 1 (active) | 1 (active) | 1 (active) | 1 (active) | 0 (inactive) | 0 (inactive) | 1 (active) | 0 (inactive)
7 | C[C@@H]1O[C@@H](O[C@H]2C[C@@H](O)[C@]3(CO)[C@H]4[C@H](O)C[C@]5(C)[C@@H](C6=CC(=O)OC6)CC[C@]5(O)[C@@H]4CC[C@]3(O)C2)[C@H](O)[C@H](O)[C@H]1O [Strophantine octahydrate] | ≤ 0.3 | ≤ 0.3 | ≤ 0.3 | ≤ 0.3 | ≤ 0.3 | 1 (active) | 1 (active) | 1 (active) | 1 (active) | 1 (active) | 1 (active) | 1 (active) | 1 (active) | 1 (active) | 1 (active) | 1 (active) | 1 (active) | 1 (active) | 1 (active) | 1 (active)
8 | CN1C[C@H](C(=O)N[C@]2(C)O[C@@]3(O)[C@@H]4CCCN4C(=O)[C@H](Cc4ccccc4)N3C2=O)C=C2c3cccc4[nH]cc(c34)C[C@H]21 [ergotamine] | 9 | 3 | 3 | 3 | 3 | 1 (active) | 1 (active) | 1 (active) | 1 (active) | 1 (active) | 1 (active) | 1 (active) | 1 (active) | 1 (active) | 1 (active) | 1 (active) | 1 (active) | 1 (active) | 1 (active) | 1 (active)
9 | C[C@@H]1CC[C@H]2[C@@H](C)C(=O)O[C@@H]3O[C@@]4(C)CC[C@@H]1[C@]32OO4 [Artemisinin] | 3 | – | 3 | ≤ 0.3 | 1 | 1 (active) | 0 (inactive) | 1 (active) | 1 (active) | 1 (active) | 1 (active) | 0 (inactive) | 1 (active) | 1 (active) | 1 (active) | 1 (active) | 1 (active) | 1 (active) | 1 (active) | 1 (active)
10 | COc1cc2c(c(OC)c1OC)-c1ccc(O)c(=O)cc1[C@@H](N)CC2 [Trimethylcolchicinic acid] | – | 9 | – | – | – | 1 (active) | 1 (active) | 1 (active) | 1 (active) | 1 (active) | 0 (inactive) | 1 (active) | 0 (inactive) | 0 (inactive) | 1 (active) | 0 (inactive) | 0 (inactive) | 0 (inactive) | 0 (inactive) | 0 (inactive)
11 | C[C@]12CC[C@H](O)C[C@H]1CC[C@@H]1[C@@H]2C[C@@H](O)[C@]2(C)[C@@H](C3=CC(=O)OC3)CC[C@]12O [Digoxigenin] | 1 | 3 | 3 | 3 | 1 | 1 (active) | 1 (active) | 1 (active) | 1 (active) | 1 (active) | 1 (active) | 1 (active) | 1 (active) | 1 (active) | 1 (active) | 1 (active) | 1 (active) | 1 (active) | 1 (active) | 1 (active)
12 | O=C1NC(=O)c2c1c1c3ccccc3n3c1c1c2c2ccccc2n1C1CCC3O1 | – | – | – | ≤ 0.3 | 9 | 1 (active) | 0 (inactive) | 1 (active) | 0 (inactive) | 1 (active) | 0 (inactive) | 0 (inactive) | 0 (inactive) | 1 (active) | 0 (inactive) | 1 (active) | 1 (active) | 1 (active) | 1 (active) | 0 (inactive)
13 | CC[C@@H](CO)NC(=O)[C@@H]1C=C2c3cccc4c3c(cn4C)C[C@H]2N(C)C1 [methysergide] | – | – | – | – | – | 0 (inactive) | 0 (inactive) | 1 (active) | 0 (inactive) | 0 (inactive) | 0 (inactive) | 0 (inactive) | 0 (inactive) | 0 (inactive) | 0 (inactive) | 0 (inactive) | 0 (inactive) | 0 (inactive) | 0 (inactive) | 0 (inactive)
14 | CC(C)(O)[C@H]1O[C@H]2CC[C@@]3(C)[C@@](O)(CC[C@H]4Cc5c([nH]c6ccccc56)[C@@]43C)C2=CC1=O [paxilline] | 9 | – | – | 9 | 9 | 1 (active) | 0 (inactive) | 0 (inactive) | 0 (inactive) | 0 (inactive) | 1 (active) | 0 (inactive) | 0 (inactive) | 1 (active) | 0 (inactive) | 0 (inactive) | 0 (inactive) | 1 (active) | 1 (active) | 0 (inactive)
15 | O=c1[nH]c2ccccc2n1C1CCN(CCCC(c2ccc(F)cc2)c2ccc(F)cc2)CC1 [pimozide] | 3 | – | 3 | – | – | 1 (active) | 0 (inactive) | 1 (active) | 0 (inactive) | 1 (active) | 1 (active) | 0 (inactive) | 1 (active) | 0 (inactive) | 1 (active) | 0 (inactive) | 0 (inactive) | 0 (inactive) | 0 (inactive) | 0 (inactive)
16 | O=C(Nc1ccncc1)C(=O)c1cn(Cc2ccc(Cl)cc2)c2ccccc12 [Indibulin] | 1 | ≤ 0.3 | ≤ 0.3 | ≤ 0.3 | ≤ 0.3 | 1 (active) | 0 (inactive) | 1 (active) | 1 (active) | 1 (active) | 1 (active) | 1 (active) | 1 (active) | 1 (active) | 1 (active) | 1 (active) | 1 (active) | 1 (active) | 1 (active) | 1 (active)
17 | C[C@H]1O[C@@H](O[C@H]2[C@@H](O)C[C@H](O[C@H]3[C@@H](O)C[C@H](O[C@H]4CC[C@@]5(C)[C@H](CC[C@@H]6[C@@H]5CC[C@]5(C)[C@@H](C7=CC(=O)OC7)[C@@H](O)C[C@]65O)C4)O[C@@H]3C)O[C@@H]2C)C[C@H](O)[C@@H]1O [Gitoxin] | ≤ 0.3 | ≤ 0.3 | 1 | 1 | ≤ 0.3 | 1 (active) | 1 (active) | 1 (active) | 1 (active) | 1 (active) | 1 (active) | 1 (active) | 1 (active) | 1 (active) | 1 (active) | 1 (active) | 1 (active) | 1 (active) | 1 (active) | 1 (active)
18 | COc1ccc(CCN2CCC(Nc3nc4ccccc4n3Cc3ccc(F)cc3)CC2)cc1 [astemizole] | 3 | 3 | 3 | 3 | 9 | 1 (active) | 1 (active) | 1 (active) | 1 (active) | 1 (active) | 1 (active) | 1 (active) | 1 (active) | 1 (active) | 1 (active) | 1 (active) | 1 (active) | 1 (active) | 1 (active) | 1 (active)
19 | CC[C@@H]1C=CC=CC[C@H](C)[C@@H](O)[C@](C)(O)C(=O)[C@H](C)[C@@H](O)[C@H](C)C(=O)[C@H](C)[C@@H](O)[C@H](C)C=CC(=O)O[C@H]2[C@@H](C)[C@@H](CC1)O[C@@]1(CC[C@@H](C)[C@@H](C[C@H](C)O)O1)[C@@H]2C [Oligomycin A] | ≤ 0.3 | ≤ 0.3 | ≤ 0.3 | – | – | 1 (active) | 1 (active) | 1 (active) | 1 (active) | 1 (active) | 1 (active) | 1 (active) | 1 (active) | 1 (active) | 1 (active) | 0 (inactive) | 1 (active) | 0 (inactive) | 0 (inactive) | 0 (inactive)
